In PubChem BioAssay (NCATS):
Results filed as inconclusive are left out. Active and inactive are the calls of the source. Unless noted, calls follow the shape of the dose curve; as a rule, active = well fitted curve in the direction sought with a large enough effect; inconclusive = small, poorly fitted or top-dose-only effect, or another doubt; inactive = no such curve, though single readings can be large; an effect the other way counts as inactive or inconclusive.

Tests used:
[1] = target: DNA dC->dU-editing enzyme APOBEC-3G (Homo sapiens) (UniProt Q9HC16); assay: qHTS for inhibitors of Vif-A3G interactions: Validation (AID 588379)
Chain of DNA dC->dU-editing enzyme APOBEC-3G (Homo sapiens) (Q9HC16 whole entry, looked up): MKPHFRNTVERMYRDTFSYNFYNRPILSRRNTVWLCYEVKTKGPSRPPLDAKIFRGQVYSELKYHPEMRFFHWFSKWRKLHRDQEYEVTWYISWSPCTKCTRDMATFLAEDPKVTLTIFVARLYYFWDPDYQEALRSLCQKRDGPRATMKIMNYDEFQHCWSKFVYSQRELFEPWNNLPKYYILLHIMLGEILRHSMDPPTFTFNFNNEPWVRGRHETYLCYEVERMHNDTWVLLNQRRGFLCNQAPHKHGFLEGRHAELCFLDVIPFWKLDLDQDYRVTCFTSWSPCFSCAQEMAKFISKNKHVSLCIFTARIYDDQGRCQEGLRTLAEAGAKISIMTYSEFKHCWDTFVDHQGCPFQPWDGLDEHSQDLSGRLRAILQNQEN
How it was run: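 HeLa cells stably expressing Vif and A3G-eYFP, 700 cells/well, incubated overnight at 37 deg C, then exposed to compound overnight at 37 deg C. Inhibition of Vif-mediated degradation read as increased yellow fluorescence (Ex 488/Em 500-530) by laser-scanning cytometry.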

[2] = target: Peroxisome proliferator-activated receptor delta (Homo sapiens) (UniProt Q03181); assay: qHTS assay for small molecule antagonists of peroxisome proliferator-activated receptor delta signaling (AID 588535; active = well fitted inhibition curve with a large enough effect in the signal ratio, with a control signal flat, not every such curve was filed as active; the % refers to the signal ratio)
Chain of Peroxisome proliferator-activated receptor delta (Homo sapiens) (Q03181 whole entry, looked up): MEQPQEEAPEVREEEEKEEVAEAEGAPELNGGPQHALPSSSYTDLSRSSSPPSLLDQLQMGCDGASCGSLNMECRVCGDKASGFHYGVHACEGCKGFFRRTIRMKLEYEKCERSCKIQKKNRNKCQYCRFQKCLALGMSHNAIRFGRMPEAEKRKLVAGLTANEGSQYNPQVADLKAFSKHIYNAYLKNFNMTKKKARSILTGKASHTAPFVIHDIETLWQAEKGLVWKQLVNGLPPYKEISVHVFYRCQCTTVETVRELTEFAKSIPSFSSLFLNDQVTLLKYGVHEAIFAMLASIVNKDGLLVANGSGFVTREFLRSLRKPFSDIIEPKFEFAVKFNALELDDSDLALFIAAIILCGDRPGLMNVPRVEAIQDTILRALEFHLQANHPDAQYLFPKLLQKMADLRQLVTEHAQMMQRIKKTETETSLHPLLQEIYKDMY
How it was run: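 GeneBLAzer PPAR-delta-UAS-bla HEK293T cells in medium with 2% charcoal/dextran FBS were preincubated 5 hrs at 37 C, then given compounds, incubated 18 hrs at 37 C, and read by CCF4 beta-lactamase fluorescence; IC50 from Hill fits.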

[3] = Cell Viability - Jurkat (AID 426;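 active = dose-dependent loss of cell ATP signal giving a full or clear fitted curve, ranked by lower potency value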; also: potency is read from the fitted curve at half-maximal effect); conditions: qHTS
How it was run: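 Jurkat (clone E6-1, human T-cell leukemia) cells, 5000/well in complete medium, were exposed to compound for 40 hr at 37 °C. Viability was read as intracellular ATP by CellTiter-Glo luminescence; AC50 came from Hill fits of concentration-response data.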

[4] = Cell Viability - SH-SY5Y (AID 544); conditions: SH-SY5Y neuroblastoma cell viability; viability change, negative = cytotoxic: at 92.2 µM (top of the series); also: nearly all actives have a fitted effect of over 55% in size
How it was run: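 Human neuroblastoma SH-SY5Y cells (1500/well) in complete medium were exposed to compounds for 40 hr at 37 °C; intracellular ATP was then quantified by CellTiter-Glo luminescence after 20 min at room temperature. AC50 came from Hill-equation concentration-response fits.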

[5] = Cellular Toxicity (caspase-3) HepG2 (AID 654);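 also: cells exposed to compound for 16 hours before reading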
How it was run: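 HepG2 cells (1500/well) in complete medium were treated with compounds for 16 hr at 37 °C. Caspase-3/7 activity was then read as luminescence from peptide-aminoluciferin cleavage. AC50 came from Hill fits, normalized to DMSO and 100 uM tamoxifen.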

[6] = MultiTox-Fluor Cytotoxicity Assay - LYMP1-001 - Dead Cells (AID 946)
How it was run: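 Cytotoxicity as increased dead-cell protease fluorescence (bis-AAF-R110, 485/520 nm), read 60 min after MultiTox-Fluor reagent. Human lymphoblastoid line exposed 16 h; Hill-fitted AC50, with DMSO as 0% and 15 uM tetraoctylammonium bromide as 100%.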

[7] = MultiTox-Fluor Cytotoxicity Assay - LYMP1-002 - Live Cells (AID 955)
How it was run: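 Human lymphoblastoid LYMP1-002 cells, 2500/well in complete medium, rested 5 hr at 37 C, then exposed to compounds for 16 hr at 37 C. Live-cell protease cleavage of GF-AFC read by fluorescence (Ex/Em 405/510) after 60 min at room temperature; AC50 from Hill fits.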

[8] = Cell Viability - LYMP1-003 - Assay at 40 hr (AID 964); also: nearly all actives have a fitted effect of over 60% in size
How it was run: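 Human lymphoblastoid LYMP1-003 cells, 2500/well in complete medium, rested 5 hr at 37 C, then exposed to compounds for 40 hr at 37 C. Viability read as intracellular ATP by CellTiter-Glo luminescence; AC50 from Hill fits of concentration-response data.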

[9] = Cell Viability - LYMP2-003 (AID 965);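 also: cells exposed to compounds for 24 h before reading; nearly all actives have a fitted effect of over 50% in size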
How it was run: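 CellTiter-Glo luminescence quantified ATP loss after 24 h compound treatment of LYMP2-003 lymphoblastoid cells at 37 C. Titration series were fitted with the standard Hill equation to give AC50.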

[10] = Cell Viability - LYMP2-004 (AID 966); also: nearly all actives have a fitted effect of over 65% in size
How it was run: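 Human lymphoblastoid cells (2500/well) in complete medium were treated with compounds for 24 hr at 37 C, then intracellular ATP was measured by CellTiter-Glo luminescence. AC50 values came from Hill-equation fits of concentration-response data.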

[11] = Cell Viability - LYMP2-009 (AID 968); also: nearly all actives have a fitted effect of over 55% in size
[12] = Cell Viability - LYMP2-017 (AID 972); also: nearly all actives have a fitted effect of over 55% in size
How it was run: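 Human lymphoblastoid cells (2500/well) were seeded in complete medium, held 5 hr at 37 C, then exposed to compounds for 24 hr at 37 C. Intracellular ATP was read by CellTiter-Glo luminescence after 30 min at room temperature, with AC50 values from Hill-equation fits.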

[13] = Cell Viability - LYMP2-010 (AID 981); also: nearly all actives have a fitted effect of over 55% in size
How it was run: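 Human lymphoblastoid LYMP2-010 cells (2500/well) were preincubated 5 hr at 37 C, then exposed to compounds for 24 hr at 37 C in complete medium. Intracellular ATP was measured by CellTiter-Glo luminescence after 30 min at room temperature; AC50 from Hill-fitted concentration-response.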

[14] = Cell Viability - LYMP2-016 (AID 984); also: nearly all actives have a fitted effect of over 55% in size
How it was run: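 Cytotoxicity was scored by luminescent ATP content (CellTiter-Glo) after 24 h compound exposure at 37 C of a human lymphoblastoid line at 2500 cells/well. Concentration-response data were fitted to the Hill equation for AC50.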

[15] = Cell Viability - LYMP2-018 (AID 985);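 also: compound exposure lasted 24 hr at 37 °C; nearly all actives have a fitted effect of over 50% in size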
How it was run: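 Human lymphoblastoid cells (2500/well) were pre-incubated 5 hr at 37 C, then exposed to compounds for 24 hr at 37 C in complete medium. Viability was read as intracellular ATP by CellTiter-Glo luminescence; AC50 values came from Hill-equation fits.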

[16] = Cell Viability - LYMP2-022 (AID 987); also: nearly all actives have a fitted effect of over 55% in size
How it was run: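 Human lymphoblastoid cells, 2500/well, preincubated 5 hr at 37 C, then exposed to compounds over a concentration range for 24 hr at 37 C in complete medium. Viability read as intracellular ATP by CellTiter-Glo luminescence after 30 min at room temperature; AC50 from Hill fits.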

[17] = Cell Viability - LYMP2-024 (AID 988); also: nearly all actives have a fitted effect of over 60% in size
How it was run: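 Human lymphoblastoid cells (2500/well) in complete medium were preincubated 5 hr at 37 C, then exposed to compounds for 24 hr at 37 C. Intracellular ATP was read by CellTiter-Glo luminescence; AC50 from Hill-equation fits of concentration-response data.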

[18] = target: Peroxisome proliferator-activated receptor gamma (Homo sapiens) (UniProt P37231); assay: qHTS assay for small molecule agonists of peroxisome proliferator-activated receptor gamma signaling (AID 588536; active = well fitted curve in the direction sought with a large enough effect in the signal ratio, with a control signal flat, not every such curve was filed as active; the % refers to the signal ratio)
Chain of Peroxisome proliferator-activated receptor gamma (Homo sapiens) (P37231 whole entry, looked up): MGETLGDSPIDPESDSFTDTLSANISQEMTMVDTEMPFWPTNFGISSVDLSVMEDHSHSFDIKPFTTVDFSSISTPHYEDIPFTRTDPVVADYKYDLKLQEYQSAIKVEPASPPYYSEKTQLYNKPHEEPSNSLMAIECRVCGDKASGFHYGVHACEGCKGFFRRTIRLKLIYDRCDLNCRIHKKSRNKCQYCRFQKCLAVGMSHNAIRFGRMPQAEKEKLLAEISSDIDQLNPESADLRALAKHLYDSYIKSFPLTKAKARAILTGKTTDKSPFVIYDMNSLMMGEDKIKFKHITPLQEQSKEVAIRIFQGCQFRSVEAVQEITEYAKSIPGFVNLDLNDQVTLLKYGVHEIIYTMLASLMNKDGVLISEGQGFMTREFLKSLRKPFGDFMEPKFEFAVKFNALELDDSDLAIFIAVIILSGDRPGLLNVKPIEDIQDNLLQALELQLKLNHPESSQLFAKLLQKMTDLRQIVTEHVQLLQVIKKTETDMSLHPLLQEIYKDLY
How it was run: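 Ratiometric blue/green fluorescence (405 nm excitation; 460 and 530 nm emission) from CCF4-loaded HEK293 reporter cells serves as signal. Exposure to test compounds lasts 16 h at 37 C in medium containing 1% charcoal/dextran-treated serum.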

[19] = target: Vitamin D3 receptor (Homo sapiens) (UniProt P11473); assay: qHTS assay for small molecule antagonists of vitamin D receptor signaling (AID 588541; calls by dose curve;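 also: receptor activated by calcitriol during compound treatment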)
Chain of Vitamin D3 receptor (Homo sapiens) (P11473 whole entry, looked up): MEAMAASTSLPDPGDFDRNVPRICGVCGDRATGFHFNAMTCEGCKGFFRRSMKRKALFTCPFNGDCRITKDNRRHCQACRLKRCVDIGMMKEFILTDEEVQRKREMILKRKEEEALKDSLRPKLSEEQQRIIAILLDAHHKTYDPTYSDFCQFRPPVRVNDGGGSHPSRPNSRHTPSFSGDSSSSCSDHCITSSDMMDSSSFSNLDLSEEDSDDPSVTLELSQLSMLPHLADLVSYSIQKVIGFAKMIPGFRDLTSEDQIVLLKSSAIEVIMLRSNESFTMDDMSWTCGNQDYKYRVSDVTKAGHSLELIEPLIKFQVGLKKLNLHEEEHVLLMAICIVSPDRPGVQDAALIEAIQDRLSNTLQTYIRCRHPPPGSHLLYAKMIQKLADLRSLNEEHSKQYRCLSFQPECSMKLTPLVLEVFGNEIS
How it was run: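 VDR-UAS-bla HEK293T cells (2000/well, 2% charcoal-stripped FBS) were treated with titrated compounds plus 1-alpha,25-dihydroxyvitamin D3 (50 nM or 3 nM final) for 16 h at 37 C. CCF4 beta-lactamase fluorescence was read; Hill fits gave IC50.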

[20] = qHTS assay for small molecule agonists of the antioxidant response element (ARE) signaling pathway measured by Nrf2-dependant transcriptional activity (AID 720636; active = well fitted curve in the direction sought with a large enough effect in the repeat runs; an effect the other way counts as inactive or inconclusive;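 also: HepG2 cells with an ARE-driven luciferase reporter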)
How it was run: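 Reporter gene assay, HepG2 ARE-luc: 16 hr compound, 37 C, 5% CO2; read-out luciferase luminescence.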

Measured: Potency

CC(=O)c1c(O)c(C)c(O)c(Cc2c(O)c3c(c(C(=O)/C=C\c4ccccc4)c2O)OC(C)(C)C=C3)c1O
inactive: [1]

C(CCOCC1CO1)COCC1CO1 (stereo not drawn)
inactive: [2]

CCCCCc1cc(O)cc(O)c1
inactive: [3] > 92 µM | [4] | [5] | [6] | [7] | [8] | [9] | [10] | [11] | [12] | [13] | [14] | [15] | [16] | [17] | [18] | [19] | [20]

c1ccoc1
inactive: [3] > 92 µM | [4] | [5] | [6] | [7] | [8] | [9] | [10] | [11] | [12] | [13] | [14] | [15] | [16] | [17] | [18] | [19] | [20]
